# Measurements reported in article PMC11006913.
# Positions count from the first letter of the chain named.
# Experiments:
# Assay in all cases: PBM; 200 nM protein, PBS
# Details in all cases: dsDNA, one strand shown
# [1] = target: NKX2-5 (Homo sapiens, UniProt P52952 125-210, R139K)
# [2] = target: HOXA2 (Homo sapiens, UniProt O43364 129-215, R185T)
# [3] = target: MSX2 (Homo sapiens, UniProt P35548 130-214, R199I)
# [4] = target: HOXD13 (Homo sapiens, UniProt P35453 263-343, T313R)
# [5] = target: HOXA2 (Homo sapiens, UniProt O43364 129-215, R185K)
# HOXA2 (Homo sapiens, UniProt O43364 129-215, R185K), sequence (O43364 129-215 R185K): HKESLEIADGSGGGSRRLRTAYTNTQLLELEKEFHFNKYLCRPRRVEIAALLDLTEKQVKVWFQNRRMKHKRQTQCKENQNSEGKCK
# [6] = target: HOXD13 (Homo sapiens, UniProt P35453 263-343)
# HOXD13 (Homo sapiens, UniProt P35453 263-343), sequence (P35453 263-343): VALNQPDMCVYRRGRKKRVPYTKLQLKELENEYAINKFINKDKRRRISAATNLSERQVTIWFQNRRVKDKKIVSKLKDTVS
# [7] = target: MSX2 (Homo sapiens, UniProt P35548 130-214)
# MSX2 (Homo sapiens, UniProt P35548 130-214), sequence (P35548 130-214): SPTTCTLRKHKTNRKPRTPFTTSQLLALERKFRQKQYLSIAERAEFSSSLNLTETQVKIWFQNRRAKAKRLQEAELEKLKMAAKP
# [8] = target: VAX1 (Homo sapiens, UniProt Q5SQQ9 86-172)
# VAX1 (Homo sapiens, UniProt Q5SQQ9 86-172), sequence (Q5SQQ9 86-172): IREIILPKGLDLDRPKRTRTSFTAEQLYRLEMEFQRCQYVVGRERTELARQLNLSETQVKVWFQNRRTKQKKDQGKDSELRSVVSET
# [9] = target: HOXD13 (Homo sapiens, UniProt P35453 263-343, T313A)
# HOXD13 (Homo sapiens, UniProt P35453 263-343, T313A), sequence (P35453 263-343 T313A): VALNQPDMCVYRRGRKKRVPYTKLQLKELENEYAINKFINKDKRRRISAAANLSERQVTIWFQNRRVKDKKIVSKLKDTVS
# [10] = target: MSX2 (Homo sapiens, UniProt P35548 130-214, F161Y)
# MSX2 (Homo sapiens, UniProt P35548 130-214, F161Y), sequence (P35548 130-214 F161Y): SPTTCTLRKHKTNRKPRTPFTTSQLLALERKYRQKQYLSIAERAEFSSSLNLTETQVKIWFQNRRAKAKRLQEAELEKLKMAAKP
# [11] = target: VAX1 (Homo sapiens, UniProt Q5SQQ9 86-172, T142I)
# VAX1 (Homo sapiens, UniProt Q5SQQ9 86-172, T142I), sequence (Q5SQQ9 86-172 T142I): as the sequence (Q5SQQ9 86-172) above, with T57I counted along it
# [12] = target: HOXA2 (Homo sapiens, UniProt O43364 129-215, Y150S)
# HOXA2 (Homo sapiens, UniProt O43364 129-215, Y150S), sequence (O43364 129-215 Y150S): as the sequence (O43364 129-215 R185K) above, with Y22S, K57R counted along it
# [13] = target: HOXA2 (Homo sapiens, UniProt O43364 129-215)
# HOXA2 (Homo sapiens, UniProt O43364 129-215), sequence (O43364 129-215): as the sequence (O43364 129-215 R185K) above, with K57R counted along it
# [14] = target: VAX1 (Homo sapiens, UniProt Q5SQQ9 86-172, K157R)
# VAX1 (Homo sapiens, UniProt Q5SQQ9 86-172, K157R), sequence (Q5SQQ9 86-172 K157R): as the sequence (Q5SQQ9 86-172) above, with K72R counted along it
# [15] = target: NKX2-5 (Homo sapiens, UniProt P52952 125-210)
# NKX2-5 (Homo sapiens, UniProt P52952 125-210), sequence (P52952 125-210): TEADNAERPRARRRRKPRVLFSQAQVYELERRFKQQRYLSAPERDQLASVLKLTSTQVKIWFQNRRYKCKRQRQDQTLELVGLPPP
# [16] = target: T1, SIX6 (Homo sapiens, UniProt O95475 114-200, L167I)
# T1 sequence: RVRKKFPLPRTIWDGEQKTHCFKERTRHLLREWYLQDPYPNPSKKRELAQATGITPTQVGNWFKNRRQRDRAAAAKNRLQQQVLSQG
# [17] = target: T2, SIX6 (Homo sapiens, UniProt O95475 114-200, L143V)
# T2 sequence: T1 sequence with L30V, I54L
# [18] = target: T3, SIX6 (Homo sapiens, UniProt O95475 114-200, H141N)
# T3 sequence: T1 sequence with H28N, I54L
# [19] = target: T4, SIX6 (Homo sapiens, UniProt O95475 114-200, T165P)
# T4 sequence: T1 sequence with T52P, I54L
# [20] = target: T5, SIX6 (Homo sapiens, UniProt O95475 114-200, L167M)
# T5 sequence: T1 sequence with I54M
# [21] = target: T6, SIX6 (Homo sapiens, UniProt O95475 114-200, L143M)
# T6 sequence: T1 sequence with L30M, I54L
# [22] = target: T7, SIX6 (Homo sapiens, UniProt O95475 114-200, L143I)
# T7 sequence: T1 sequence with L30I, I54L
# [23] = target: T8, SIX6 (Homo sapiens, UniProt O95475 114-200, T165G)
# T8 sequence: T1 sequence with T52G, I54L
# [24] = target: T9, SIX6 (Homo sapiens, UniProt O95475 114-200, T139Q)
# T9 sequence: T1 sequence with T26Q, I54L
# [25] = target: T10, SIX6 (Homo sapiens, UniProt O95475 114-200, T165A)
# T10 sequence: T1 sequence with T52A, I54L
# [26] = target: T11, SIX6 (Homo sapiens, UniProt O95475 114-200, L167V)
# T11 sequence: T1 sequence with I54V
# [27] = target: T12, SIX6 (Homo sapiens, UniProt O95475 114-200)
# T12 sequence: T1 sequence with I54L
# [28] = target: T13, SIX6 (Homo sapiens, UniProt O95475 114-200, T165I)
# T13 sequence: T1 sequence with T52I, I54L
# [29] = target: ALX3 (Homo sapiens, UniProt O95076 139-225, N203Q)
# ALX3 (Homo sapiens, UniProt O95076 139-225, N203Q), sequence (O95076 139-225 N203Q): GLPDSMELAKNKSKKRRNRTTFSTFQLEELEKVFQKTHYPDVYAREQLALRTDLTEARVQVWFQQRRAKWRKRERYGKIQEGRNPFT
# [30] = target: ALX3 (Homo sapiens, UniProt O95076 139-225)
# ALX3 (Homo sapiens, UniProt O95076 139-225), sequence (O95076 139-225): as the sequence (O95076 139-225 N203Q) above, with Q65N counted along it
# [31] = target: ALX3 (Homo sapiens, UniProt O95076 139-225, L168Q)
# ALX3 (Homo sapiens, UniProt O95076 139-225, L168Q), sequence (O95076 139-225 L168Q): as the sequence (O95076 139-225 N203Q) above, with L30Q, Q65N counted along it
# [32] = target: ALX3 (Homo sapiens, UniProt O95076 139-225, L168V)
# ALX3 (Homo sapiens, UniProt O95076 139-225, L168V), sequence (O95076 139-225 L168V): as the sequence (O95076 139-225 N203Q) above, with L30V, Q65N counted along it
# [33] = target: ALX3 (Homo sapiens, UniProt O95076 139-225, N203S)
# ALX3 (Homo sapiens, UniProt O95076 139-225, N203S), sequence (O95076 139-225 N203S): as the sequence (O95076 139-225 N203Q) above, with Q65S counted along it
# [34] = target: ALX4 (Homo sapiens, UniProt Q9H161 200-286)
# ALX4 (Homo sapiens, UniProt Q9H161 200-286), sequence (Q9H161 200-286): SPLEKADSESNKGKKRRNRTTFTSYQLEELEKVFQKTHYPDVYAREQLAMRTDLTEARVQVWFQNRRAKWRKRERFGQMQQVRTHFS
# [35] = target: ALX4 (Homo sapiens, UniProt Q9H161 200-286, Q225E)
# ALX4 (Homo sapiens, UniProt Q9H161 200-286, Q225E), sequence (Q9H161 200-286 Q225E): as the sequence (Q9H161 200-286) above, with Q26E counted along it
# [36] = target: T14, NKX2-6 (Homo sapiens, UniProt A6NCS4 118-204, R150C)
# T14 sequence: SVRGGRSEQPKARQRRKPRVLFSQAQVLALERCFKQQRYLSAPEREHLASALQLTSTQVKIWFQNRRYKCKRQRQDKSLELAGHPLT
# HOXA2 (Homo sapiens, UniProt O43364 129-215, R185T), sequence (O43364 129-215 R185T): as the sequence (O43364 129-215 R185K) above, with K57T counted along it
# NKX2-5 (Homo sapiens, UniProt P52952 125-210, R139K), sequence (P52952 125-210 R139K): as the sequence (P52952 125-210) above, with R15K counted along it
# HOXD13 (Homo sapiens, UniProt P35453 263-343, T313R), sequence (P35453 263-343 T313R): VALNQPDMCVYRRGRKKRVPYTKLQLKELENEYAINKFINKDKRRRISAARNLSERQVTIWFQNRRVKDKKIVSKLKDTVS
# MSX2 (Homo sapiens, UniProt P35548 130-214, R199I), sequence (P35548 130-214 R199I): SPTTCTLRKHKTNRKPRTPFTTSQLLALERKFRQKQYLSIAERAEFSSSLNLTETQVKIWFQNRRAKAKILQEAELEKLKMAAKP
sequence,measurement,setting,value
CCCTGGCC,binding signal,[1],"8.8 upbm affinity estimate (log intensity, higher = more binding, comparable within an allelic series)"
same,binding signal,[2],"6.94 upbm affinity estimate (log intensity, higher = more binding, comparable within an allelic series)"
same,binding signal,[3],"9.39 upbm affinity estimate (log intensity, higher = more binding, comparable within an allelic series)"
same,binding signal,[4],"9.22 upbm affinity estimate (log intensity, higher = more binding, comparable within an allelic series)"
same,binding signal,[5],"10.1 upbm affinity estimate (log intensity, higher = more binding, comparable within an allelic series)"
same,binding signal,[6],"9.28 upbm affinity estimate (log intensity, higher = more binding, comparable within an allelic series)"
same,binding signal,[7],"9.37 upbm affinity estimate (log intensity, higher = more binding, comparable within an allelic series)"
same,binding signal,[8],"6.64 upbm affinity estimate (log intensity, higher = more binding, comparable within an allelic series)"
same,binding signal,[9],"9.38 upbm affinity estimate (log intensity, higher = more binding, comparable within an allelic series)"
same,binding signal,[10],"9.41 upbm affinity estimate (log intensity, higher = more binding, comparable within an allelic series)"
same,binding signal,[11],"6.9 upbm affinity estimate (log intensity, higher = more binding, comparable within an allelic series)"
same,binding signal,[12],"10.4 upbm affinity estimate (log intensity, higher = more binding, comparable within an allelic series)"
same,binding signal,[13],"6.83 upbm affinity estimate (log intensity, higher = more binding, comparable within an allelic series)"
same,binding signal,[14],"6.7 upbm affinity estimate (log intensity, higher = more binding, comparable within an allelic series)"
same,binding signal,[15],"8.75 upbm affinity estimate (log intensity, higher = more binding, comparable within an allelic series)"
CCCTCCGG,binding signal,[1],"8.58 upbm affinity estimate (log intensity, higher = more binding, comparable within an allelic series)"
same,binding signal,[16],"9.04 upbm affinity estimate (log intensity, higher = more binding, comparable within an allelic series)"
same,binding signal,[17],"8.92 upbm affinity estimate (log intensity, higher = more binding, comparable within an allelic series)"
same,binding signal,[18],"9.12 upbm affinity estimate (log intensity, higher = more binding, comparable within an allelic series)"
same,binding signal,[19],"8.9 upbm affinity estimate (log intensity, higher = more binding, comparable within an allelic series)"
same,binding signal,[20],"9.06 upbm affinity estimate (log intensity, higher = more binding, comparable within an allelic series)"
same,binding signal,[21],"8.95 upbm affinity estimate (log intensity, higher = more binding, comparable within an allelic series)"
same,binding signal,[22],"8.91 upbm affinity estimate (log intensity, higher = more binding, comparable within an allelic series)"
same,binding signal,[23],"9.05 upbm affinity estimate (log intensity, higher = more binding, comparable within an allelic series)"
same,binding signal,[2],"7.03 upbm affinity estimate (log intensity, higher = more binding, comparable within an allelic series)"
same,binding signal,[24],"9.08 upbm affinity estimate (log intensity, higher = more binding, comparable within an allelic series)"
same,binding signal,[25],"9.09 upbm affinity estimate (log intensity, higher = more binding, comparable within an allelic series)"
same,binding signal,[5],"10.1 upbm affinity estimate (log intensity, higher = more binding, comparable within an allelic series)"
same,binding signal,[26],"9.06 upbm affinity estimate (log intensity, higher = more binding, comparable within an allelic series)"
same,binding signal,[27],"9.06 upbm affinity estimate (log intensity, higher = more binding, comparable within an allelic series)"
same,binding signal,[28],"9.01 upbm affinity estimate (log intensity, higher = more binding, comparable within an allelic series)"
same,binding signal,[12],"10.3 upbm affinity estimate (log intensity, higher = more binding, comparable within an allelic series)"
same,binding signal,[13],"6.99 upbm affinity estimate (log intensity, higher = more binding, comparable within an allelic series)"
same,binding signal,[15],"8.53 upbm affinity estimate (log intensity, higher = more binding, comparable within an allelic series)"
CAGCGGCC,binding signal,[1],"8.81 upbm affinity estimate (log intensity, higher = more binding, comparable within an allelic series)"
same,binding signal,[16],"8.85 upbm affinity estimate (log intensity, higher = more binding, comparable within an allelic series)"
same,binding signal,[17],"8.77 upbm affinity estimate (log intensity, higher = more binding, comparable within an allelic series)"
same,binding signal,[18],"8.79 upbm affinity estimate (log intensity, higher = more binding, comparable within an allelic series)"
same,binding signal,[19],"8.97 upbm affinity estimate (log intensity, higher = more binding, comparable within an allelic series)"
same,binding signal,[20],"8.8 upbm affinity estimate (log intensity, higher = more binding, comparable within an allelic series)"
same,binding signal,[21],"8.83 upbm affinity estimate (log intensity, higher = more binding, comparable within an allelic series)"
same,binding signal,[22],"8.89 upbm affinity estimate (log intensity, higher = more binding, comparable within an allelic series)"
same,binding signal,[23],"8.88 upbm affinity estimate (log intensity, higher = more binding, comparable within an allelic series)"
same,binding signal,[2],"7.12 upbm affinity estimate (log intensity, higher = more binding, comparable within an allelic series)"
same,binding signal,[24],"8.81 upbm affinity estimate (log intensity, higher = more binding, comparable within an allelic series)"
same,binding signal,[29],"7.77 upbm affinity estimate (log intensity, higher = more binding, comparable within an allelic series)"
same,binding signal,[25],"8.75 upbm affinity estimate (log intensity, higher = more binding, comparable within an allelic series)"
same,binding signal,[5],"10.2 upbm affinity estimate (log intensity, higher = more binding, comparable within an allelic series)"
same,binding signal,[26],"8.83 upbm affinity estimate (log intensity, higher = more binding, comparable within an allelic series)"
same,binding signal,[30],"7.75 upbm affinity estimate (log intensity, higher = more binding, comparable within an allelic series)"
same,binding signal,[27],"8.8 upbm affinity estimate (log intensity, higher = more binding, comparable within an allelic series)"
same,binding signal,[31],"7.78 upbm affinity estimate (log intensity, higher = more binding, comparable within an allelic series)"
same,binding signal,[28],"8.74 upbm affinity estimate (log intensity, higher = more binding, comparable within an allelic series)"
same,binding signal,[32],"7.74 upbm affinity estimate (log intensity, higher = more binding, comparable within an allelic series)"
same,binding signal,[12],"10.4 upbm affinity estimate (log intensity, higher = more binding, comparable within an allelic series)"
same,binding signal,[33],"7.77 upbm affinity estimate (log intensity, higher = more binding, comparable within an allelic series)"
same,binding signal,[13],"7.19 upbm affinity estimate (log intensity, higher = more binding, comparable within an allelic series)"
same,binding signal,[15],"8.82 upbm affinity estimate (log intensity, higher = more binding, comparable within an allelic series)"
AGCCGGGG,binding signal,[1],"9.08 upbm affinity estimate (log intensity, higher = more binding, comparable within an allelic series)"
same,binding signal,[34],"8.22 upbm affinity estimate (log intensity, higher = more binding, comparable within an allelic series)"
same,binding signal,[35],"8.28 upbm affinity estimate (log intensity, higher = more binding, comparable within an allelic series)"
same,binding signal,[15],"9.03 upbm affinity estimate (log intensity, higher = more binding, comparable within an allelic series)"
CCACGGCG,binding signal,[1],"8.49 upbm affinity estimate (log intensity, higher = more binding, comparable within an allelic series)"
same,binding signal,[36],"9.16 upbm affinity estimate (log intensity, higher = more binding, comparable within an allelic series)"
same,binding signal,[15],"8.47 upbm affinity estimate (log intensity, higher = more binding, comparable within an allelic series)"
